# Measured values published in PubChem BioAssay (Tox21).
# Results filed as inconclusive are left out. Active and inactive are the calls of the source. Calls come from the whole dose curve; as a rule, active = well fitted cell-killing curve with a large enough effect in the repeat runs; inconclusive = weak or mixed curves; inactive = flat fitted curve, though single readings scatter.
# Test: qHTS assay to identify small molecule antagonists of the estrogen receptor beta (ER-beta) signaling pathway - cell viability counter screen (AID 1259382); note: nearly all actives have a fitted effect of over 55% in size
# Conditions: ER-beta-UAS-bla HEK293T viability, CellTiter-Glo luminescence, 16 h; series mostly up to 92.4 µM; activity change, negative = cytotoxicity: at the top concentration
# Description: U.S. Tox21 Program National Center for Advancing Translational Sciences [NCATS] NIH Chemical Genomics Center [NCGC] U.S. Environmental Protection Agency [EPA] National Institutes of Environmental Health Sciences [NIEHS] National Toxicology Program [NTP] U.S. Food and Drug Administration [FDA] Tox21 Assay Overview: Estrogen receptor (ER), a nuclear hormone receptor, plays an important role in development, metabolic homeostasis and reproduction. Two subtypes of ER, ER-alpha and ER-beta, have similar expression patterns with some uniqueness in both types. Endocrine disrupting chemicals (EDCs) and their interactions with steroid hormone receptors like ER causes disruption of normal endocrine function. To identify the compounds that inhibit ER signaling, an ER-beta-UAS-bla GripTite cell line (Life Technologies, Madison, WI, USA) containing a beta-lactamase reporter gene under the control of an UAS response element was used to screen Tox21 10K compound library. The cytotoxicity of the Tox21 compound library against the ER-beta-bla cell line was tested in parallel by measuring the cell viability using CellTiter-Glo assay in the same wells.
# Tox21 Assay Protocol Summary: ER-beta-UAS-bla HEK293T cells were dispensed at 2,000 cells/4 uL of assay medium containing 2% charcoal stripped FBS per well into black wall/clear-bottom 1536-well plates using a Multidrop Combi (ThermoFisher Scientific, Waltham, MA) dispenser. After the assay plates were incubated at a 37C and 5% CO2 for 6 hr, 23 nL of compounds dissolved in DMSO, positive controls or DMSO only was transferred to the assay plate by a Pintool station (Kalypsys, San Diego, CA), followed by addition of 1 uL (1nM as final concentration) of 17-beta-estradiol (E2) in assay medium using a Flying Reagent Dispenser (FRD, Aurora Discovery, San Diego, CA). The plates were incubated at 37C and 5% CO2 for 16 hr. Then 1 uL of LiveBLAzer B/G FRET substrate was added using a Flying Reagent Dispenser, the plates were incubated at room temperature for 2 hours, and fluorescence intensity was measured by an Envision plate reader (PerkinElmer, Shelton, CT). For cell viability readout that measures cytotoxicity, 4 uL/well of CellTiter-Glo reagent was added into the assay plates using a FRD. After 30 min incubation at room temperature, the luminescence intensity in the plates was measured using a ViewLux (PerkinElmer) plate reader.
# % is set by controls: 0 for no effect and ±100 for the full control effect; potency is the fitted concentration of half-maximal effect.
SMILES,Potency,"activity change, negative = cytotoxicity"
CC(C)CC(C)(C)C,31.8 µM (active),–
CCOC(=O)CC(O)(CC(=O)OCC)C(=O)OCC,–,2.24% (inactive)
N#C[C@@H]1CC(F)(F)CN1C(=O)CNC1CC2CCC(C1)N2c1ncccn1 (stereo not given in full),–,3.1% (inactive)
COc1cc(CNC(=O)CCCC/C=C/C(C)C)ccc1O,–,-0.585% (inactive)
Oc1ccc(Oc2ccccc2)cc1,–,-8.99% (inactive)
CC(=O)S[C@H](C(=O)N[C@H]1Cc2ccccc2[C@H]2CCC[C@@H](C(=O)O)N2C1=O)C(C)C,–,7.19% (inactive)
CC(CN=Cc1ccccc1O)N=Cc1ccccc1O (stereo not given),–,0.943% (inactive)
CCCOC(C)=O,–,2.64% (inactive)
CCOc1ccc(NC(C)=O)cc1N,–,1.97% (inactive)
CC(C)Oc1ccccc1O,–,-0.189% (inactive)
Cc1ccc(S(=O)(=O)NC(=O)NC2CCCC2)cc1,–,-1.93% [at 42.5 µM] (inactive)
O=C(O)c1ccncc1,–,-5.95% (inactive)
CCc1ccc2c(c1)C(=O)c1ccccc1C2=O,–,6.35% (inactive)
CC(=O)Nc1cccc(N)c1,–,-0.676% (inactive)
C=C[Si](OCC)(OCC)OCC,–,-0.203% (inactive)
CNc1ccccc1,–,5.28% (inactive)
NC(=O)c1cc[n+](CC2=C(C(=O)[O-])N3C(=O)[C@@H](NC(=O)Cc4cccs4)[C@H]3SC2)cc1,–,8.18% [at 42.5 µM] (inactive)
Clc1cc(Cl)c2c(c1)N=C1CCCCCN1C2,–,-18.7% [at 42.5 µM] (inactive)
C/C=C1\[C@H]2C=C(C)C[C@]1(N)c1ccc(=O)[nH]c1C2,–,8.46% [at 42.5 µM] (inactive)
Cc1cc(N)n(-c2ccccc2)n1,–,6.3% (inactive)

SMILES,Potency,"activity change, negative = cytotoxicity"
CC(C)(C)NCC(O)COc1ccc(NC(=O)NC2CCCCC2)cc1 (stereo not given),–,-5.99% [at 42.5 µM] (inactive)
Cc1ccc(NC=O)c(C)c1,–,4.23% (inactive)
O=C(N[C@@H](Cc1ccccc1)[C@@H](O)C(=O)N1C[C@@H](O)[C@@H](O)C1)c1cc2cc(Cl)ccc2[nH]1,–,-19.4% (inactive)
CC(C(=O)O)c1ccc2c(c1)Cc1cccnc1O2 (stereo not given),–,0.832% [at 42.5 µM] (inactive)
O=C(Cl)c1ccc(F)c(Cl)c1,–,-18.8% (inactive)
CC(C)(C)c1cc(C=O)cc(C(C)(C)C)c1O,–,-9.87% [at 42.5 µM] (inactive)
C=C(C)C(=O)OCCCCCCCCCCOC(=O)C(=C)C,–,1.19% (inactive)
O=C(c1ccc(Cl)cc1)c1ccc(Cl)cc1,–,1.55% (inactive)
CCCCCCCCCCCCCCCCCCCl,–,-0.0396% [at 8.39 µM] (inactive)
O=C(OCCOCCOCCOC(=O)c1ccccc1)c1ccccc1,–,2.08% (inactive)
FC1(F)C(F)(F)C(F)(F)C2(F)C(F)(C1(F)F)C(F)(F)C(F)(F)C1(F)C(F)(F)C(F)(F)C(F)(F)C(F)(F)C12F (stereo not given),–,3.19% (inactive)
Cc1cc(SC2=C(O)C[C@@](CCc3ccc(N)cc3)(C(C)C)OC2=O)c(C(C)(C)C)cc1CO,–,-5.22% (inactive)
O=[N+]([O-])c1ccc(Cl)cc1Cl,–,7.1% (inactive)
CC(=O)CC/C=C(\C)CC/C=C(\C)CC/C=C(\C)CCC=C(C)C,–,0.222% [at 42.5 µM] (inactive)
CCCCCC1CCC(=O)O1 (stereo not given),–,1.7% (inactive)
O=C(C1CCCCC1)N1CC(=O)N2CCCc3ccccc3C2C1 (stereo not given),–,-14% [at 42.5 µM] (inactive)
O=C(Cl)c1cc(Cl)cc(Cl)c1,–,6.36% (inactive)
Nc1ccc(-c2ccc(F)cc2)cc1,–,-0.517% (inactive)
Cc1c(-c2cccnc2)c2ccccc2n1CCCCC(=O)O,–,-6.18% (inactive)
C[C@]12CCC(=O)C=C1[C@@H]1C[C@@H]1[C@H]1[C@@H]3[C@@H]4C[C@@H]4[C@@]4(CCC(=O)O4)[C@@]3(C)CC[C@@H]12,–,-8.74% [at 42.5 µM] (inactive)
